KB-3-1 tox = kills parental KB-3-1 adenocarcinoma cells; KB-3-1 viability, CellTiter-Glo ATP luminescence, 72 h; Potency, µM (titrated, usually from 46.1 µM), hits mostly cytotoxic; 400,000 compounds, 1.4% hits; AID 1347075; also: % is scaled to controls: 0 for no effect and ±100 for the full control effect; nearly all actives have a fitted effect of over 60% in size
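KB-3-1 parental drug-naive adenocarcinoma cells in DMEM/10% FBS, incubated 72 h at 37 C with pin-transferred compounds across a concentration series. Viability by CellTiter-Glo luminescence; concentration-response curves fitted after normalization.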
HepG2 viability = HepG2 cytotoxicity, counter-screen for TGF-b inhibitors. HepG2 CAGA-GFP viability, ATP luminescence, 18 h. Potency, µM (highest dose often 46.1 µM), inactives show at the highest dose activity change, negative = cytotoxicity, most hits filed as cytotoxic. 410,000 compounds, 0.76% hits
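HepG2 CAGA-GFP cells (1000/well, DMEM with 1% FBS) received compound, then TGF-beta at 500 pg/mL final, and were incubated 18 hours at 37 degrees C. Viability was read by CellTiter-Glo luminescence. Media-only wells were set as complete cell-killing and DMSO as no toxicity.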
KB-V1 MDR tox = KB-V1 MDR subline cytotoxicity; 400,000 compounds, 3.4% hits; KB-V1 MDR cells viability, CellTiter-Glo, 72 h; Potency, µM (titrated, usually from 46.1 µM), hits mostly cytotoxic; also: % is scaled to controls: 0 for no effect and ±100 for the full control effect; nearly all actives have a fitted effect of over 60% in size
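Readout: CellTiter-Glo luminescence, 10 min after addition. Cells: KB-V1 MDR subline, 72 h at 37 degrees C with compound. Analysis: corrected, normalized data fitted to concentration-effect curves.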
TGFb SMAD3 inh = blocks TGF-b signaling; 410,000 compounds, 1.2% hits; Potency, µM (top dose mostly 46.1 µM), without a hit: at the highest dose activity, negative = inhibition, most hits filed as inhibitors; HepG2 CAGA-GFP TGF-b/SMAD3 reporter, GFP fluorescence, 18 h; TGF-beta stimulated, 500 pg/mL final; AID 588855; also: % is scaled to controls: 0 for no effect and ±100 for the full control effect; nearly all actives have a fitted effect of over 65% in size
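HEPG2 CAGA-GFP reporter cells (1000/well, DMEM with 1% FBS) received compounds, then recombinant TGF-beta at 500 pg/mL final for 18 hours at 37 degrees C. Per-cell GFP summed per well was normalised to unstimulated and stimulated DMSO controls before curve fitting.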
ATXN2 expr inh = reduces ATXN2 reporter expression in HEK-293 cells; HEK-293 ATXN2-luciferase reporter, luminescence, 24 h; Potency, µM (top dose mostly 57 µM), inactives show at the top dose activity change, negative = inhibition, actives largely listed as inhibitors; 360,000 compounds, 0.72% hits; AID 1745845; also: % is scaled to controls: 0 for no effect and ±100 for the full control effect; nearly all actives have a fitted effect of over 55% in size
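qHTS (up to 57 uM final) was run with 24 h compound exposure of reporter cells at 37 °C. Each well was multiplexed: SteadyGlo luminescence measured ATXN2-luciferase expression after a fluorogenic Gly-Phe-AFC viability readout (25 uM final).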
S2 tox = viability counter-screen for ATXN expression inhibitors | AID 651635 | Potency, µM (top dose mostly 56.7 µM), usual class: cytotoxic | 400,000 compounds, 0.49% hits | S2 cells (HEK-293 line with an ATXN2-luciferase reporter) viability, CellTiter-Fluor protease fluorescence, 24 h; also: nearly all actives have a fitted effect of over 40% in size
Starred values were filed as active, the others as inactive; ! = not confirmed by another sample; [ ] = dose if it differs, or a comment. Most compounds without a hit are left out; they make up all but 5.9% or so of the library. Calls follow the shape of the dose curve; as a rule, active = well fitted curve in the direction sought with a large enough effect; inconclusive = small, poorly fitted or top-dose-only effect, or another doubt; inactive = no such curve, though single readings can be large; an effect the other way counts as inactive or inconclusive. Potency is read from the fitted curve at half-maximal effect.

Screening COc1ccc(-c2cc(C(=O)N3CCN(c4ccccc4)CC3)c3ccccc3n2)cc1 returned KB-3-1 tox inconclusive, HepG2 viability -2%, KB-V1 MDR tox 7.3µM*, TGFb SMAD3 inh -27%, ATXN2 expr inh -7% and S2 tox inconclusive.
O=C(Nc1ccc(S(=O)(=O)N2CCOCC2)cc1)c1ccc(CN2CCc3ccccc3C2)cc1 was read as KB-3-1 tox inconclusive, HepG2 viability -16%, KB-V1 MDR tox 2.9µM*, TGFb SMAD3 inh -7%, ATXN2 expr inh inconclusive and S2 tox inactive.
For COc1ccc(CCNS(=O)(=O)c2ccc(OC)c(OC)c2)cc1OC the results were KB-3-1 tox inactive, HepG2 viability -25%, KB-V1 MDR tox inactive, TGFb SMAD3 inh 12%, ATXN2 expr inh 4% and S2 tox inactive.
For COc1ccc(OCC(O)Cn2c(=N)n(CCN3CCOCC3)c3ccccc32)cc1 (stereo not drawn) the results were KB-3-1 tox inactive, HepG2 viability -20%, KB-V1 MDR tox inactive, TGFb SMAD3 inh 21%, ATXN2 expr inh -16% and S2 tox inactive.
For O=C(CSc1ccc(-c2ccco2)nn1)c1ccc(F)cc1 the results were KB-3-1 tox inactive, HepG2 viability 11%, KB-V1 MDR tox 26µM*, TGFb SMAD3 inh -8%, ATXN2 expr inh 28% and S2 tox inactive.
CO[C@@H]1[C@@H](O[C@@H]2O[C@H](C)[C@@H](O[C@H]3C[C@@](C)(O)[C@@H](OC(=O)CC(C)C)[C@H](C)O3)[C@H](N(C)C)[C@H]2O)[C@@H](CC=O)C[C@@H](C)[C@@H](O)/C=C/C=C/C[C@@H](C)OC(=O)C[C@H]1O was read as S2 tox inactive.
O=c1c2ccccc2cnn1-c1nc2ccccc2[nH]1 was read as KB-3-1 tox inconclusive, HepG2 viability 2µM*, KB-V1 MDR tox inconclusive, TGFb SMAD3 inh -22%, ATXN2 expr inh 0.56µM* and S2 tox inactive.
Screening c1cncc(OC2CCN(Cc3ccc4c(c3)CN(Cc3ccc5c(c3)CCO5)CCO4)CC2)c1 returned S2 tox inactive.
S=C(NCCCc1cnc[nH]1)NCCCN(Cc1ccc(Cl)cc1)c1cc(-c2ccccc2)ccn1 was read as KB-3-1 tox inactive, HepG2 viability -94%, KB-V1 MDR tox inactive and TGFb SMAD3 inh inconclusive.
`COc1ccc(/C=C2\C(=O)N(c3c(Cl)cc(Cl)cc3Cl)N=C2NC(=O)c2cccc([N+](=O)[O-])c2)cc1` gave KB-3-1 tox inconclusive, HepG2 viability 2%, KB-V1 MDR tox inconclusive, TGFb SMAD3 inh 0% and ATXN2 expr inh 32µM*.
`C=CCn1c(SCN2C(=O)c3ccccc3C2=O)nc2ccc(Cl)cc2c1=O` gave KB-3-1 tox inconclusive, HepG2 viability -1%, KB-V1 MDR tox 16µM*, TGFb SMAD3 inh 6%, ATXN2 expr inh -20% and S2 tox inactive.
Screening Cc1oc(-c2cccc(NC(=O)C3CCCN(C)C3)c2)nc1CNC(=O)c1coc2c1C(=O)CCC2 (stereo not drawn) returned S2 tox inactive.
Screening COc1cc(OC)c(/C=C/c2ccc3ccccc3[n+]2[O-])c(OC)c1 returned KB-3-1 tox inactive, HepG2 viability 1%, KB-V1 MDR tox inactive and TGFb SMAD3 inh 7%.
`CCN1C(=O)C(CC(=O)Nc2ccc(F)cc2)N(CCc2ccc(OC)cc2)C1=S` (stereo not drawn) gave KB-3-1 tox inactive, HepG2 viability -23%, KB-V1 MDR tox inactive, TGFb SMAD3 inh -11%, ATXN2 expr inh 4%[11.3 µM] and S2 tox inactive.
For CC1CC(C)CN(Cc2nc(N)nc(Nc3ccc4ccccc4c3)n2)C1 (stereo not drawn) the results were KB-3-1 tox 12µM*, HepG2 viability -58%, KB-V1 MDR tox inconclusive, TGFb SMAD3 inh inconclusive, ATXN2 expr inh -31% and S2 tox inconclusive.
`COCCCn1[nH]c2c3c(ccc2c1=O)C(=O)c1ccccc1C3=O` gave KB-3-1 tox inconclusive, HepG2 viability -93%, KB-V1 MDR tox 15µM*, TGFb SMAD3 inh inconclusive, ATXN2 expr inh -15% and S2 tox inactive.
CCN(CC)CCOc1ncnc2c1oc1ccccc12 was read as KB-3-1 tox inactive, HepG2 viability -3%, KB-V1 MDR tox inactive, TGFb SMAD3 inh -4%, ATXN2 expr inh -4% and S2 tox inactive.
`Cc1ccc(C)c(NC(=O)Cn2ncc3c([nH]c4ccccc43)c2=O)c1` gave KB-3-1 tox inactive, HepG2 viability 4%, KB-V1 MDR tox inactive, TGFb SMAD3 inh 5%, ATXN2 expr inh 16% and S2 tox inactive.
Screening CCOc1ccc(-c2cc(C(=O)N3CCN(c4ccccn4)CC3)c3ccccc3n2)cc1 returned KB-3-1 tox 4.1µM*!, HepG2 viability 0%, KB-V1 MDR tox inconclusive, TGFb SMAD3 inh 38%, ATXN2 expr inh 25% and S2 tox inactive.
For CSc1ncc(CN2CCc3c([nH]c4ccccc34)C2c2cccc(O)c2)cn1 (stereo not drawn) the results were KB-3-1 tox inactive, HepG2 viability -80%, KB-V1 MDR tox inactive, TGFb SMAD3 inh 11µM*, ATXN2 expr inh -38% and S2 tox inactive.
`CCOc1ccc(C(=O)Nc2nnc(SCC(=O)NCC3CCCO3)s2)cc1` (stereo not drawn) gave KB-3-1 tox inactive, HepG2 viability -16%, KB-V1 MDR tox inactive, TGFb SMAD3 inh -8%, ATXN2 expr inh inconclusive and S2 tox inconclusive.
Screening COc1cccc(-c2nc(NCCN3CCOCC3)c3ccccc3n2)c1O returned KB-3-1 tox inactive, HepG2 viability -25%, KB-V1 MDR tox inconclusive and TGFb SMAD3 inh -2%.
Screening CCCN1CCN(CCCNC(=O)c2cc3c(s2)-c2c(C)cccc2OC3)CC1 returned KB-3-1 tox inconclusive, HepG2 viability 11µM*!, KB-V1 MDR tox inactive, TGFb SMAD3 inh inconclusive, ATXN2 expr inh inconclusive and S2 tox inconclusive.
`COc1ccc(C(CCNCc2ccccc2)c2ccc(F)cc2)cc1` (stereo not drawn) gave KB-3-1 tox inconclusive, HepG2 viability -60%, KB-V1 MDR tox 18µM*, TGFb SMAD3 inh 18µM*, ATXN2 expr inh -31% and S2 tox inactive.
Cc1ccc(N2C(=O)N(CC(=O)c3cc(C)ccc3C)C(=O)C2C)cc1 (stereo not drawn) was read as KB-3-1 tox inconclusive, HepG2 viability 2%, KB-V1 MDR tox 16µM*, TGFb SMAD3 inh -10%, ATXN2 expr inh -8% and S2 tox inactive.
Screening COc1ccc(/C=C2\SC(=N)N(c3nccs3)C2=O)cc1OC returned KB-3-1 tox inconclusive, HepG2 viability -10%, KB-V1 MDR tox inactive, TGFb SMAD3 inh -25%, ATXN2 expr inh 11µM* and S2 tox inconclusive.
`Cc1nc(-c2ccccn2)sc1C(=O)O` gave KB-3-1 tox inactive, HepG2 viability -2%, KB-V1 MDR tox inactive, TGFb SMAD3 inh -1%, ATXN2 expr inh -2% and S2 tox inactive.

Assay outcomes: PubChem, National Center for Advancing Translational Sciences (NCATS)
